EPAC1 ag val = human EPAC1 agonism, validation; EPAC1 Rap1b BODIPY-GDP exchange, fluorescence; Potency, µM, for the others: max response, positive = active, actives largely listed as activators; hit rate 1% among 16,000; AID 1645883; note: nearly all actives have a fitted effect of over 70% in size
EPAC2 antag = human EPAC2 antagonism, validation. Q8WZA2. EPAC2 Rap1B BODIPY-GDP exchange, fluorescence. Potency, µM (series often up to 112 µM), for inactives: at the highest dose activity, negative = inhibition, hits mostly inhibitors. hit rate 1.7% among 16,000;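 note: 100% = activation by cAMP agonist control; nearly all actives have a fitted effect of over 40% in size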
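Fluorescent exchange read-out: 100 nM EPAC2 with 250 nM RAP1B–BODIPY-GDP and 50 uM GDP; BODIPY-GDP release lowers fluorescence. Read at 480/540 nm every 5 min for 30 min at room temperature; normalized to 6.5 mM cAMP.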
* = called active by the depositor; ! = repeats disagree; [ ] = another dose, or the depositor's remark. Hits are enriched below; roughly 2.9% of the tested compounds scored in any of these assays. Calls come from the whole dose curve; as a rule, active = well fitted curve in the direction sought with a large enough effect; inconclusive = small, poorly fitted or top-dose-only effect, or another doubt; inactive = no such curve, though single readings can be large; an effect the other way counts as inactive or inconclusive. Unless noted, % is set by controls: 0 for no effect and ±100 for the full control effect; potency is the fitted concentration of half-maximal effect.

`CN(Cc1ccco1)c1nc(-c2ccoc2)nc2ccccc12` gave EPAC1 ag val inconclusive and EPAC2 antag 25.1µM*.
CC1(C)[C@@H](O)CC[C@]2(C)[C@H]3C(=O)C=C4[C@@H]5C[C@@](C)(C(=O)O)CC[C@]5(C)CC[C@@]4(C)[C@]3(C)CC[C@@H]12 was read as EPAC1 ag val 20.1% and EPAC2 antag 1.58µM*.
C/C1=C2N=C(/C=C3N=C(/C(C)=C4\[N-]C(C(CC(N)=O)C4(C)CCC(=O)NCC(C)OP(=O)([O-])OC4C(CO)OC(n5cnc6cc(C)c(C)cc65)C4O)C4(C)N=C1C(CCC(N)=O)C4(C)CC(N)=O)C(CCC(N)=O)C\3(C)C)C(CCC(N)=O)C/2(C)CC(N)=O.[CH3-].[Co+3] (centres undefined) was read as EPAC1 ag val 2.1% and EPAC2 antag 10µM*.
Screening CCCCC[C@H](O)CC[C@H]1[C@H](O)CC(=O)[C@@H]1CCCCCCC(=O)O returned EPAC1 ag val -13.6% and EPAC2 antag -18.3%[11.4 µM].
Screening Cc1ccc(C(=O)Nc2cnn(-c3ccc(C(=O)N(C)Cc4n[nH]c5c4CCCC5)cc3)c2)c(C)c1 returned EPAC1 ag val 21.3% and EPAC2 antag -12.1%.
`CC(C)c1c(C(=O)NCC(C)(C)N2CCOCC2)cnn1-c1nccc(-c2cccs2)n1` gave EPAC1 ag val 5.1% and EPAC2 antag -18.7%.
`COc1ccc(SC[C@H](C)CN2CC[C@H](C)CCC2=O)cc1` gave EPAC1 ag val 3.2% and EPAC2 antag 50.1µM*.
For CCCCC(=O)O[C@H]1CC[C@H]2[C@@H]3CCc4cc(O)ccc4[C@H]3CC[C@]12C the results were EPAC1 ag val -110.4% and EPAC2 antag 50.1µM*.
`COc1ccc(C(=O)c2ccccc2O)c(O)c1` gave EPAC1 ag val -3.9% and EPAC2 antag 44.7µM*!.
Screening CCCCC(O)c1ccccc1 (centres undefined) returned EPAC1 ag val -8.1% and EPAC2 antag 3.9%.
Screening COc1cccc(C(=O)N(Cc2cc3ccc(C)cc3nc2N(C)C)C2CC2)c1OC returned EPAC1 ag val -1.9% and EPAC2 antag 14.1µM*.
`O=S1(=O)CCO[C@H]2Cc3ccccc3[C@H]2N1Cc1cccc(C(F)(F)F)c1` gave EPAC1 ag val -83.8% and EPAC2 antag 28.2µM*.
`NCCCC[C@H](N)C(=O)O` gave EPAC1 ag val -2.9% and EPAC2 antag -11.9%.
O=C(O)COc1ccc(C(=O)c2cccs2)c(Cl)c1Cl was read as EPAC1 ag val -12.2% and EPAC2 antag -5.7%.
`CCOC(=O)N1CCN(Cc2ccc3c(c2)CN(C(=O)c2cc(-c4ccccc4)on2)CCO3)CC1` gave EPAC1 ag val 7.4% and EPAC2 antag -17.4%.
For Cc1ccc2nccc(/C=C/c3ccc(N(C)C)cc3)c2c1 the results were EPAC1 ag val 112µM* and EPAC2 antag 65.9%.
Screening CCC1OC(=O)C[C@@H](O)[C@H](C)[C@@H](O[C@@H]2O[C@H](C)C[C@H](N(C)C)[C@H]2O)[C@@H](CC=O)C[C@@H](C)C(=O)/C=C/[C@]2(C)OC2C1C (some centres undefined) returned EPAC1 ag val -5.6% and EPAC2 antag 9.7%.
For Cn1cccc1C(=O)N1CCC2(CCCN(c3cccc(-c4ccccc4)c3)C2)CC1 the results were EPAC1 ag val 112µM* and EPAC2 antag -11.3%.
CC(C)C(NC(=O)c1ccoc1)c1nnc2n1CCN(Cc1ccc3c(c1)Cc1ccccc1-3)CC2 (centres undefined) was read as EPAC1 ag val 22.3% and EPAC2 antag inconclusive.
`NC1[C@H]2CN(c3nc4c(cc3F)c(=O)c(C(=O)O)cn4-c3ccc(F)cc3F)C[C@@H]12` (some centres undefined) gave EPAC1 ag val -6.1% and EPAC2 antag -5.9%.
C[C@@H](/C=C\c1cccc(Oc2ccc(F)cc2)c1)N(O)C(N)=O was read as EPAC1 ag val -24.8% and EPAC2 antag 25.1µM*.
For COCC(=O)Nc1cc(C(=O)N2CCN(C)C(c3ccccc3)C2)c2c(c1)nc(-c1ccncc1)n2C (centres undefined) the results were EPAC1 ag val -8.9% and EPAC2 antag 3.4%.
`COc1ccc2[nH]c(-c3ccccc3)c(CCNC(C)=O)c2c1` gave EPAC1 ag val -2.6% and EPAC2 antag inconclusive.
COc1cc(CN2CCC3(CC2)c2ccccc2[C@@H](NC(=O)c2ccccc2OC)[C@@H]3O)ccc1F was read as EPAC1 ag val -8.3% and EPAC2 antag -18.4%.
For Brc1c(Br)c(Br)c2[nH]cnc2c1Br the results were EPAC1 ag val -9.0% and EPAC2 antag -1.3%.
For Cc1ccc(C(=O)Nc2cccc(-c3nc(CNC(=O)c4cccc(C)c4C)c(C)o3)c2)s1 the results were EPAC1 ag val -12.9% and EPAC2 antag 5.7%.
Screening O=C(Nc1ccc(Cl)cc1)Nc1ccc(Cl)c(Cl)c1 returned EPAC1 ag val -3.6% and EPAC2 antag inconclusive.
For COc1ccc2c(c1)[C@@]1(C)CCC[C@](C)(CO)C1CC2 (some centres undefined) the results were EPAC1 ag val -14.3% and EPAC2 antag 44.7µM*.
O=C(Nc1cc(C(=O)Nc2ccc(S(=O)(=O)O)cc2S(=O)(=O)O)cc(C(=O)Nc2ccc(S(=O)(=O)O)cc2S(=O)(=O)O)c1)Nc1cc(C(=O)Nc2ccc(S(=O)(=O)O)cc2S(=O)(=O)O)cc(C(=O)Nc2ccc(S(=O)(=O)O)cc2S(=O)(=O)O)c1 was read as EPAC1 ag val inconclusive and EPAC2 antag -18.5%.
Screening O=C([C@@H]1C[C@@H](Sc2nc3ccccc3[nH]2)CN1Cc1ccc(C(F)(F)F)cc1)N1CCN(c2ccccc2F)CC1 returned EPAC1 ag val -12.6% and EPAC2 antag -30.6%.
`COCCn1c(=O)c(-c2ccc(OC)cc2)nc2cnc(Nc3cccc(OC)c3)nc21` gave EPAC1 ag val 112µM* and EPAC2 antag inconclusive.
`COc1ccc2c(=O)c(OC)c(-c3ccccc3)oc2c1` gave EPAC1 ag val -7.7% and EPAC2 antag 11.2µM*.
For O=S1(=O)CCO[C@H]2Cc3ccccc3[C@H]2N1Cc1cccc(F)c1 the results were EPAC1 ag val -15.2% and EPAC2 antag inconclusive.
`O=C(CN1Cc2ccccc2OC(c2ccsc2)C1)N1CCN(Cc2ccc3c(c2)OCO3)CC1` (centres undefined) gave EPAC1 ag val 8.3% and EPAC2 antag 56.2µM*.
Screening COc1ccccc1CNc1nc(-c2ccc(N(C)C)cc2)nc2ccccc12 returned EPAC1 ag val inconclusive and EPAC2 antag -10.6%.
CCOc1ccc2nc3cc(N)ccc3c(N)c2c1 was read as EPAC1 ag val 28.5% and EPAC2 antag inconclusive.
`CO[C@H]1C[C@H](O[C@H]2[C@H](C)O[C@@H](O[C@@H]3/C(C)=C/C[C@@H]4C[C@@H](C[C@]5(C=C[C@H](C)[C@@H](C6CCCCC6)O5)O4)OC(=O)[C@@H]4C=C(C)[C@@H](O)[C@H]5OC/C(=C\C=C\[C@@H]3C)[C@]54O)C[C@@H]2OC)O[C@@H](C)[C@@H]1O` gave EPAC1 ag val -10.3% and EPAC2 antag -23.5%.
For CCC(=O)c1ccc(O)cc1 the results were EPAC1 ag val -11.8% and EPAC2 antag 16.4%.
For CCC(C)[C@H]1COCCS(=O)(=O)N1Cc1ccccc1F (some centres undefined) the results were EPAC1 ag val -51.5% and EPAC2 antag inconclusive.
`CC(=O)c1ccc(F)c(-c2cc(C)cc3c2OC(CNC(=O)Cc2ccc4c(c2)OCO4)C3)c1` (centres undefined) gave EPAC1 ag val 18.9% and EPAC2 antag inconclusive.
COc1ccc(-c2oc3ccccc3c(=O)c2O)cc1 was read as EPAC1 ag val -5.0% and EPAC2 antag -10.4%.
For C#CCN1C(C)=C(C(=O)OC)C(c2cccc([N+](=O)[O-])c2)C(C(=O)OCC)=C1C (centres undefined) the results were EPAC1 ag val 10.3% and EPAC2 antag 44.7µM*.

Screening data from PubChem.
